Measured values taken from PubChem BioAssay (NCATS).
Records with an inconclusive call do not appear. Where a call stands in place of a potency, no number is given. Active and inactive are the calls of the source. Calls follow the shape of the dose curve; as a rule, active = well fitted inhibition curve with a large enough effect; inconclusive = small, poorly fitted or top-dose-only effect; inactive = no such curve, though single readings can be large or run the other way.

The compounds below were run against Cytochrome P450 3A7 (Homo sapiens) (UniProt P24462) (assay: Cytochrome P450 family 3 subfamily A member 7 (CYP3A7) small molecule antagonists: luciferase biochemical qHTS assay (AID 1963596; also: nearly all actives have a fitted effect of over 40% in size)). Conditions: P450-Glo CYP3A7 enzyme luminescence, 1 h; series mostly up to 57.4 µM.
Sequence of Cytochrome P450 3A7 (Homo sapiens) (P24462 whole entry, looked up): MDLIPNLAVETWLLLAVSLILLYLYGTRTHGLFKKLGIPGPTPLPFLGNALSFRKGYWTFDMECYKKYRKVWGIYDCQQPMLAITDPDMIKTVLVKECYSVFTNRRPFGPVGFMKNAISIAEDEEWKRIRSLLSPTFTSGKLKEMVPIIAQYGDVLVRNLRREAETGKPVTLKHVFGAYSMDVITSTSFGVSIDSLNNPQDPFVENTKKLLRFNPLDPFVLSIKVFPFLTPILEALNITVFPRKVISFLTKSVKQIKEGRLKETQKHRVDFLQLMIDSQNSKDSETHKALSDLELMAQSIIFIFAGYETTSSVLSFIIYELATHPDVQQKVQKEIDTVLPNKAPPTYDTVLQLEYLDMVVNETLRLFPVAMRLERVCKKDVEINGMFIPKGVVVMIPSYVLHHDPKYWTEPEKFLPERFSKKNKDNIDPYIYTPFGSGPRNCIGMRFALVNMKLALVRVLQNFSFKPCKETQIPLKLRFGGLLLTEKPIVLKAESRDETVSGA
In short: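 Recombinant CYP3A7 P450-Glo luminescent assay: enzyme-proluciferin substrate mix preincubated with compound 10 min at room temperature, reaction started with NADPH regeneration system for 1 h. Luciferin detected by luminescence; ketoconazole as positive control.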
Potency is read from the fitted curve at half-maximal effect.

Row | Structure (SMILES) | Potency
1 | Cc1cccc(C)c1NC(=O)C(C)N (stereo not drawn) | inactive
2 | CCCCCC/C=C\CCCCCCCc1cccc(O)c1C(=O)O | inactive
3 | Cc1nc(C)c(-c2ccc(C3CCC(CC(=O)O)CC3)cc2)nc1C(N)=O (stereo not drawn) | inactive
4 | C=CS(=O)(=O)O | inactive
5 | O=C1CSc2ccccc2N1Cc1cccc(C(F)(F)F)c1 | inactive
6 | O=C(Nc1ccccc1C(=O)Nc1ccc(CCO)cc1)c1ccc([N+](=O)[O-])cc1 | inactive
7 | CC(CCC(=O)O)C1CC[C@H]2C3[C@H](O)C[C@@H]4C[C@H](O)CCC4(C)[C@H]3C[C@H](O)C12C (stereo partly drawn) | inactive
8 | COCC(=O)N1CCc2cc(-c3csc(NC(=O)c4cc(OC)cc(OC)c4)n3)ccc21 | inactive
9 | O=[N+]([O-])c1ccc(Oc2ccc(N=C=S)cc2)cc1 | 2390 nM (active)
10 | Cc1ccc(-n2nc3c(N4CCCC(C(=O)NCc5ccccc5C)C4)nnc(C)c3c2C)cc1 (stereo not drawn) | 756 nM (active)
11 | Nc1nccs1 | inactive
12 | O=C(O)[C@@H]1CCCN1 | inactive
13 | Cc1ccc(S(=O)(=O)N[C@@H]2CCCC[C@H]2O)cc1 | inactive
14 | CCOc1ccc(-c2nn3ncccc3c2-c2ccc(S(C)(=O)=O)cc2)cc1 | inactive
15 | NC(=O)OCC(O)COc1ccc(Cl)cc1 (stereo not drawn) | inactive
16 | CN(C)c1ccc(C(=C2C=CC(=[N+](C)C)C=C2)c2c(O)c(S(=O)(=O)[O-])cc3cc(S(=O)(=O)O)ccc23)cc1 | inactive
17 | COc1ccc(CNC(=O)Nc2ccc3c(c2)N(C)C(=O)c2ccccc2S3)cc1OC | inactive
18 | COC(=O)C(CN)c1c[nH]c2ccc(OC)cc12 (stereo not drawn) | inactive
